Test results as given in PubChem BioAssay (NCI).
Several values for one entry are separate records, joined by “and”; a condition that tells them apart may be missing. Identical values can stand only once. The panel holds about 83,000 compounds, 20% with a hit somewhere; the sample as a whole holds those more often.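 Negative percent growth values reflect cell death: -40 means 40% of the cells present at the start died, and -100 means all died.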 Values without a mark were called inactive. Activity calls are given as the source filed them. The calls were made as follows: active = growth percent below 10; inactive = the rest.

What follows are molecules tested on MDA-MB-468 breast (assay: NCI-60 one-dose screen, 48 h (100 = growth as untreated, 0 = no growth, -100 = all killed)). Details: 10 µM unless noted.

| Structure (SMILES) | growth |
| --- | --- |
| COc1cc2c3c(n(CCCNCC4CC4)c(=O)c2cc1OC)-c1cc2c(cc1C3=O)OCO2 | 41.4% |
| Nc1ccc(C2=NN(C(=O)c3cc(-c4ccc(Cl)cc4)nc4ccccc34)C(c3ccc(Cl)cc3)C2)cc1 (stereo not given) | 7.85% (active) |
| Cc1c(C(N)=O)sc2c1c(=O)n(Cc1ccccc1)c1nnc(SCC(=O)Nc3ccc(Cl)cc3)n21 | 39.6% |
| COc1ccc([C@H]2[C@@H](F)C(=O)N2c2cc(OC)c(OC)c(OC)c2)cc1F | 23% |
| COc1ccc(-c2c[nH]c(C(=O)O)c2-c2cc(OC)c3c(c2OC)OCO3)cc1 | 103% |
| COc1cc(/C=C/c2cc(/C=C/c3ccc(O)c(OC)c3)n(C(=O)c3ccc(Cl)cc3)n2)ccc1O | 1.45% (active) |
| O=C(Oc1ccccc1Cl)c1ccc(Cl)cc1Cl | 103% |
| COc1cc2cc(CN3CCN(c4nccc(-c5ccc6ccccc6c5)n4)CC3)c(=O)[nH]c2cc1OC | 51.4% |
| COC(=O)c1c2c(c(C)[n+]([O-])c1C)C(=O)C(NCc1cccc(OC)c1)=CC2=O | -21.3% (active) |
| Cc1ccc(NC(=O)/C=C/c2ccc(OCCCOc3ccc4c(C)cc(=O)oc4c3)cc2)cc1 | 77.5% |
| O=S(=O)(Nc1ccc(Br)cc1)c1ccc(-c2cnc(C3CC3)o2)cc1 | -12.4% (active) |
| Cc1c([C@H](C(Cl)Cl)[C@H](O)[C@H]2C[C@H](C)C(=O)O2)ccc2c1C(=O)[C@H]1[C@H]2C[C@@H](Br)[C@@]23O[C@@H](CO[C@H]2O)CC13C (stereo not given in full) | 17.5% |
| Cc1cc(O)c(C2=NN(c3ccc(S(N)(=O)=O)cc3)C(/C=C/c3ccccc3)C2)cc1Cl (stereo not given) | 43.3% |
| O=C(Cn1cc[n+](CC(=O)c2ccc(-c3ccccc3)cc2)c1)Nc1cccc2cccnc12 | 8.42% (active) |
| CC(C)(C)c1cc(C(=O)Nc2ccc(C(=O)NCCN)cc2)cc(C(C)(C)C)c1 | -39.5% (active) |
| COC(=O)C1=C(C(=O)ONCCN(C)C)C2C=CC1(C(Cc1ccccc1)Nc1ccc(F)cc1)O2 (stereo not given) | 75.3% |
| Clc1ccc(C2=Nc3cccc4cccc(c34)N2)cc1Cl | -43.8% (active) |
| NS(=O)(=O)c1cc2c(cc1Cl)NC(C(Cl)Cl)NS2(=O)=O (stereo not given) | 101% and 108% |
| Nc1nc(-c2cc3c(cc2Cl)NC(=O)/C3=C/c2ccc(Cl)cc2)cs1 | -14% (active) |
| CCN(CC)c1ccc(/C=N/NC(=O)CSc2nc3ccccc3c(=O)n2CCc2ccc(S(N)(=O)=O)cc2)c(O)c1 | -7.72% (active) |

| Structure (SMILES) | growth |
| --- | --- |
| Oc1c(Cl)cc(Cl)c(Cl)c1Cc1c(O)c(Cl)cc(Cl)c1Cl | 4.35% (active) |
| COc1ccc(C(=O)c2cc(OC)c(OC)c(OC)c2)cc1/C=C/C(=O)c1ccc(O)cc1 | 34.3% |
| Cc1cc(C)c(NC(=O)c2sc3nc4c(cc3c2N)CCCCCC4)c(C)c1 | 40.1% |
| Oc1ccc(Nc2ccc3ccccc3c2)cc1 | 30.5% |
| N#Cc1ncc(-c2ccc(F)c(F)c2F)c(NC2CCCCCC2)n1 | 86.1% |
| O=C(N/N=C/C=C\c1ccccc1)C(=O)N/N=C/C=C/c1ccccc1 | 105% |
| O=C(N=Nc1c(O)[nH]c2ccccc12)Nc1ccc(F)cc1 | 103% |
| C=CCC(OC(C)=O)c1ccc(OC)c(OC)c1 (stereo not given) | 125% |
| CN1CCN(CC#CCn2c3c(c4ccccc42)C[C@]2(C)[C@H]4CC[C@@H]5[C@H]6[C@H]7OC(=O)[C@@]6(CCC7(C)C)CC[C@@]5(C)[C@]4(C)CC[C@H]2C3(C)C)CC1 | 93.9% |
| O=c1[nH]cc(/C=N\Nc2ccccc2)c(=O)[nH]1 | 90.7% |
| CN1CCN(CC(=O)Nc2cccc(-n3cc(-c4ccncc4)c(-c4ccc(Cl)c(O)c4)n3)c2)CC1 | 10.7% |
| CCOC(=O)C(=Cc1cccc(Br)c1)C(=O)OCC | 31% |
| CCOC(=O)/C(=C(\C)N)C1CC(=O)NC1=O (stereo not given) | 92.3% |
| Cc1cnc(/C=N\NC(N)=S)c2cccc(N)c12 | -27.7% (active) |
| Nc1c(C(=O)Nc2ccccn2)sc2nc3c(cc12)C(=O)CCC3 | 7.45% (active) |
| CCN(CC)CCCC(C)Nc1ccnc(/C=C/c2ccc(Cl)cc2)c1 (stereo not given) | -84.5% (active) |
| CCN(CC)CCOc1ccc(Cl)c(C)c1 | 103% |
| O=C(/C=C/c1cccc(F)c1)c1cccc(OCCCOc2cccc(C(=O)/C=C/c3cccc(F)c3)c2)c1 | 75.2% |
| COc1ccc(Oc2ccc(/C=N/NC(=O)CSc3nc4ccccc4c(=O)n3-c3ccc(Cl)cc3)cc2)cc1 | 66.8% |
| Oc1c(CN2CCOCC2)cc(COCc2ccccc2)c2cccnc12 | 12.1% |
